Source: PubChem BioAssay (National Center for Advancing Translational Sciences (NCATS))
Hits are enriched below; roughly 18% of the tested compounds scored in any of these assays.
Gal4-VP16 FLuc: counter-screen for ROR gamma inhibitors: Gal4-VP16 reporter | 310,000 tested, 3.5% active | Drosophila S2 Gal4-VP16 UAS-luciferase, luminescence, 20 h | Potency, µM (doses to about 53.6 µM), without a hit: at the highest dose activity, negative = inhibition, hits mostly inhibitors;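 also: Gal4-VP16 expression switched on by copper sulfate through the metallothionein promoter; potency is read from the fitted curve at half-maximal effect; nearly all actives have a fitted effect of over 50% in size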
LDHA block: LDHA (human) enzyme inhibition. P00338. purified LDHA, NADH/diaphorase-resazurin fluorescence; stronger effect = lower value. activity change, % (values are at about 110 or 230 µM). 480,000 tested, 0.15% active; in the data active = activity change below about -30%; inconclusive = mostly about -25% to -30%;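 also: plate controls were DMSO wells for no effect and wells without enzyme for full effect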
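Enzyme activity of human lactate dehydrogenase 5 (2 nM; 0.06 mM NADH, 0.2 mM pyruvate, 5 min, RT) is measured via a resazurin/diaphorase fluorescence readout of residual NADH.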
TDP1 cell noCPT: qHTS for Inhibitors of human tyrosyl-DNA phosphodiesterase 1 (TDP1): qHTS in cells in absence of CPT | Potency, µM (highest dose often 46.2 µM), inactives show top-dose activity change, negative = growth inhibition, hits mostly inhibitors | DT40 Tdp1-/- hTDP1 cells, no CPT, ATP luminescence, 48 h | 420,000 tested, 15% active; also: potency is read from the fitted curve at half-maximal effect; nearly all actives have a fitted effect of over 55% in size
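No-CPT arm: Tdp1-/-;hTDP1 DT40 cells (400/well) plus compounds, incubated ≥48 hr at 37 °C. Readout CellTiter-Glo luminescence.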
IL1B secr inh: inflammasome signaling inhibition, IL-1 beta readout. AID 743279. 360,000 tested, 4.7% active. activity change, % at 57.5 µM. THP-1 LPS/ATP IL-1B secretion, AlphaLISA, 16 h; stronger effect = lower value; in the data active = activity change below about -50%; inconclusive = mostly about -30% to -49%
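THP-1 cells pretreated 1 hr with compounds (up to 57.5 uM final), then stimulated with LPS (250 ng/mL final) plus ATP (1.25 mM final); secreted IL-1B measured by AlphaLISA after 16 hr, decreased signal indicating inhibition.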
RORg inh: inhibitors of mouse ROR gamma transcriptional activity. P51450. AID 2551. Potency, µM (series often up to 53.6 µM), for the others: top-dose activity change, negative = inhibition, most hits filed as inhibitors. 310,000 tested, 5.4% active. Drosophila S2 Gal4-RORgamma UAS-luciferase reporter, 20 h; also: potency is read from the fitted curve at half-maximal effect; nearly all actives have a fitted effect of over 60% in size
Target sequence (P51450 whole entry, looked up, the tested form may be a part): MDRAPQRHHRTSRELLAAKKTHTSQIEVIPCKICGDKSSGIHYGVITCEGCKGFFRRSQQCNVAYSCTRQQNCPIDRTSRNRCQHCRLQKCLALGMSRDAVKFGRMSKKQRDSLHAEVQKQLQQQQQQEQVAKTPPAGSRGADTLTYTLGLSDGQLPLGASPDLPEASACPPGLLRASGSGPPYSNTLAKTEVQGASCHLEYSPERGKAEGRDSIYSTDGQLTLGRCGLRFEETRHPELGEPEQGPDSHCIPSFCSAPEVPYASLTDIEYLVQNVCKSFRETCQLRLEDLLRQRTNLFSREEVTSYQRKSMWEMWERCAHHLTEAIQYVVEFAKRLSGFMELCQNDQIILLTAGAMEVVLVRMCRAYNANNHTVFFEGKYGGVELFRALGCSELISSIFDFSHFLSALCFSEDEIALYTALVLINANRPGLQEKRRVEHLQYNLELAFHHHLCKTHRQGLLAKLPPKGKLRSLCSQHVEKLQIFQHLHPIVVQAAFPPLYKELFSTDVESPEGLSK
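Compounds are pin-transferred onto Drosophila Schneider cells expressing a copper-inducible Gal4–ROR gamma transactivation domain fusion. After 1 hr, copper sulfate is added to 700 uM final; luciferase is read 20 hr later.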
DT40 TDP1 CPT: growth inhibition of DT40 Tdp1-/-;hTDP1 cells with camptothecin (screen for TDP1 inhibitors). Potency, µM (titrated, usually from 46.2 µM), inactives show top-dose activity change, negative = growth inhibition, hits mostly inhibitors. AID 686979. 420,000 tested, 12% active. chicken DT40 Tdp1-/-;hTDP1 cells + 20 nM CPT, ATP luminescence, 48 h; also: potency is read from the fitted curve at half-maximal effect; nearly all actives have a fitted effect of over 55% in size
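Chicken DT40 Tdp1-/- cells stably complemented with human TDP1 were seeded at 400 cells/well in medium containing 20 nM camptothecin, exposed to pin-transferred compounds, and grown at 37 °C for at least 48 hr. Viability was read as ATP luminescence.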
* = called active by the depositor; ? = inconclusive; . = not tested or not shown; [ ] = remark or other dose. Unless noted, calls follow the shape of the dose curve; as a rule, active = well fitted curve in the direction sought with a large enough effect; inconclusive = small, poorly fitted or top-dose-only effect, or another doubt; inactive = no such curve, though single readings can be large; an effect the other way counts as inactive or inconclusive. Unless noted, % is scaled to controls: 0 for no effect and ±100 for the full control effect.

SMILES | Gal4-VP16 FLuc | LDHA block | TDP1 cell noCPT | IL1B secr inh | RORg inh | DT40 TDP1 CPT
Cc1ccc(C)c(N2CCN(C(=O)C34CC5CC(C3)CC(n3nnc(C)n3)(C5)C4)CC2)c1 | -13% | 4 | 7.3µM* | ? | 6% | 6.5µM*
CCN(CC)C1=CC2=CC(=C(C#N)C#N)CCC2CC1 (stereo unspecified) | -13% | -6 | ? | -2 | -5% | -14%
C[C@@H]1CCCCO[C@H](CN(C)C(=O)Cc2ccccc2)[C@H](C)CN([C@@H](C)CO)C(=O)c2cc(NC(=O)Nc3ccc(F)cc3)ccc2O1 | . | 0 | -23% | -29 | . | 23µM*
CCCNc1nc2ccccc2nc1C(=O)Nc1ccc(CC)cc1 | . | -5 | . | . | . | .
O=C(CSc1ccc2ccccc2n1)NCCc1ccc(Cl)cc1 | . | -2 | . | . | . | .
COc1cc2c(cc1OC)C(c1ccc3c(c1)OCO3)C1=C(CC(C)(C)CC1=O)N2 (stereo unspecified) | 5% | -5 | ? | -54* | -22% | ?
CC(C)(C)C1=CC(=O)C(=O)C(C(C)(C)C)=C1 | 13µM* | 18 | 1.3µM* | -65* | 10µM* | 0.65µM*
Cc1cccc(N=C2NN=C(c3ccc4c(c3)OCCO4)CS2)c1 | ? | -5 | -12% | -3 | 7.9µM* | -8%
O=C(CCSc1ccc(F)c(F)c1)Nc1ccc(-n2cnnn2)cc1 | . | -10 | . | . | . | .
CC(C)(C)c1ccc(S(=O)(=O)N2CCN(C3CCCC3)CC2)cc1 | -1% | 1 | ? | 19 | -20% | ?
CCOC(=O)NC(c1ccc(C(C)C)cc1)C(Cl)(Cl)Cl (stereo unspecified) | ? | -6 | -9% | 0 | ? | 0%
CNC(=S)N/N=C/c1c(C)nn(-c2ccccc2)c1Cl | 0.89µM* | -4 | -29% | -11 | ? | -26%
CCOC(=O)c1ccc(-n2c(CN(CC)CC)nc3ccc([N+](=O)[O-])cc3c2=O)cc1 | -8% | 4 | ? | 36 | 26% | 18µM*
COC(=O)c1ccc(Oc2cc(C)nc(NCc3ccccc3)n2)cc1 | -1% | -5 | ? | 11 | 20% | -29%
Cc1[nH]c2ccccc2c1C(=O)C(=O)Nc1ccccc1C(C)C | . | -8 | . | . | . | .
COC(=O)CSc1nnc(NC(=O)c2ccc3c(c2)OCO3)s1 | ? | -1 | 16% | 13 | 6.3µM* | 21%
Cc1ccc(CNC(=O)CCc2ncc(-c3ccc(C)c(C)c3)o2)cc1 | . | -7 | . | . | . | .
Cc1nc2cc(NC(=O)c3ccc([N+](=O)[O-])s3)ccc2s1 | -14% | -7 | 5.2µM* | -6 | -37% | 2.9µM*
O=C(N/N=C/C=C\c1ccccc1[N+](=O)[O-])c1cc(-c2ccc3ccccc3c2)n[nH]1 | 4.5µM* | ? | 18µM* | -1 | 3.2µM* | ?
Cc1ccc(S(=O)(=O)N2CCC(C(=O)Nc3ccccc3N3CCCCC3)CC2)cc1C | . | 2 | ? | 16 | . | 18µM*
CCOc1ccc(-c2cc3nc(C4CCN(C(=O)OC(C)(C)C)CC4)c(C(=O)Nc4cccc(Cl)c4C)cn3n2)cc1 | . | 4 | 15µM* | . | . | 18µM*
Cc1nc(N)sc1-c1csc(Nc2cc(N(C)C)ccc2Cl)n1 | . | 4 | 13µM* | 0 | . | 7.3µM*
O=C(/C=C/c1cccc([N+](=O)[O-])c1)N1CCOCC1 | -7% | -8 | -11% | -12 | 18%[10 µM] | -4%
CC(=O)Nc1ccc(-c2csc(NCc3ccco3)n2)cc1 | ? | -1 | -25% | -22 | ? | -13%
COc1cccc(CNc2ncnc3nc[nH]c23)c1 | . | 0 | ? | . | . | ?
O=C(Cc1cccs1)N(c1ccc(F)cc1)C1(C(=O)NC2CCCCC2)CCCC1 | -6% | 0 | 23µM* | 0 | 5% | ?
